Screening results from PubChem BioAssay.
This is a sample that favours compounds with a hit; in the whole collection about 8.1% have one here.
KB-V1 cytotox: KB-V1 MDR subline cytotoxicity; 400,000 tested, 3.4% active; KB-V1 MDR cells viability, CellTiter-Glo, 72 h; Potency, µM (titrated, usually from 46.1 µM), usual class: cytotoxic; note: nearly all actives have a fitted effect of over 60% in size
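KB-V1 cells (P-gp-expressing MDR subline of KB-3-1) in phenol-red-free DMEM with 10% FBS were exposed to library compounds over a concentration series for 72 h at 37 degrees C. Viability read by CellTiter-Glo luminescence; concentration-effect curves fitted after normalization.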
ELG1 repair inh: blocks ELG1-dependent DNA repair in HEK293T cells; 330,000 tested, 2.3% active; HEK293T ELG1-luciferase reporter, luminescence, 16 h; DNA damage induced by 5-fluorouridine; Potency, µM (highest dose often 46.1 µM), most hits filed as inhibitors; note: nearly all actives have a fitted effect of over 55% in size
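Luminescence from the luciferase reporter, measured 30 min after ONE-Glo reagent at room temperature, was the read-out. Beforehand, 2,000 cells per well were exposed for 16 hr at 37 °C to 5-fluorouridine together with compound or vehicle.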
MCF10A rereplic: inducers of DNA re-replication in MCF 10A breast cells | Potency, µM (doses to about 46.1 µM), most hits filed as activators | 350,000 tested, 2.9% active | MCF 10A DNA re-replication, Hoechst nuclear intensity, 48 h | AID 624296; note: nearly all actives have a fitted effect of over 50% in size
KB-3-1 tox: KB-3-1 parental cell cytotoxicity; KB-3-1 viability, CellTiter-Glo ATP luminescence, 72 h; Potency, µM (top dose mostly 46.1 µM), hits mostly cytotoxic; 400,000 tested, 1.4% active; AID 1347075; note: nearly all actives have a fitted effect of over 60% in size
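Luminescent ATP read-out (CellTiter-Glo) measures survival of drug-naive KB-3-1 cells after 72 h compound exposure at 37 °C. Titration series was screened from lowest to highest concentration, with DMSO vehicle plates as background controls.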
SW480 rerep: DNA re-replication induction in SW480 cells; SW480 DNA re-replication, Hoechst DNA content imaging, 48 h; Potency, µM (doses to about 46.1 µM), hits mostly activators; 340,000 tested, 1.8% active; note: nearly all actives have a fitted effect of over 55% in size
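Cells (250 per well) received 23 nL compound or DMSO by pin tool and were kept 48 hr at 37 C, 5% CO2. Nuclei were then stained with Hoechst for 40 min and scanned for DNA content.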
Of the large screens only hits and unclear results are named; the others gave an inactive call. Calls come from the whole dose curve; as a rule, active = well fitted curve in the direction sought with a large enough effect; inconclusive = small, poorly fitted or top-dose-only effect, or another doubt; inactive = no such curve, though single readings can be large; an effect the other way counts as inactive or inconclusive.

Cc1cc(CNC(=O)c2cccc([N+](=O)[O-])c2C)c2ccccc2n1	KB-V1 cytotox 5.8µM, ELG1 repair inh inconclusive
C(=C\c1ccccc1)/CN1CCN(C(c2nnnn2C2CCCCC2)C2CC2)CC1 (stereo not given)	KB-V1 cytotox 18µM (no result: ELG1 repair inh, MCF10A rereplic, SW480 rerep)
CCC(C)(C)C1CCc2c(sc(NC(=O)c3ccccc3C(=O)O)c2C#N)C1 (stereo not given)	KB-V1 cytotox inconclusive, ELG1 repair inh inconclusive, MCF10A rereplic 18.4µM
COC(=O)[C@@]12C[C@@H](CC(=O)NCc3ccc(OC)c(OC)c3)C(=O)N(CCc3ccc(OC)c(OC)c3)C1=CCC(C)(C)C2	KB-V1 cytotox inconclusive (no result: ELG1 repair inh, MCF10A rereplic, SW480 rerep)
CC1(C)N=C(N)NC(=NCCCOc2ccc([N+](=O)[O-])cc2)N1	none (no result: ELG1 repair inh, MCF10A rereplic, SW480 rerep)
O=c1c2cc(Br)ccc2nc(-c2ccc([N+](=O)[O-])cc2)n1O	ELG1 repair inh inconclusive, MCF10A rereplic inconclusive, KB-3-1 tox inconclusive
COc1cccc(C(C)(O)c2nc(-c3cccc(NC(C)=O)c3)cs2)c1 (stereo not given)	none (no result: ELG1 repair inh, MCF10A rereplic, SW480 rerep)
CCc1cccc2sc(N3CCN(C(=O)c4ccc([N+](=O)[O-])o4)CC3)nc12	KB-V1 cytotox inconclusive, MCF10A rereplic 3.7µM, KB-3-1 tox inconclusive, SW480 rerep inconclusive
O=C(NCc1nc2ccccc2[nH]1)C1=C[C@H](c2ccccc2)C[C@H](OCc2ccc(CO)cc2)O1	ELG1 repair inh 21µM, MCF10A rereplic inconclusive, KB-3-1 tox inconclusive
COc1cccc(C(=O)COc2ccc(NC(=O)c3cccs3)cc2)c1	ELG1 repair inh 14.6µM, MCF10A rereplic inconclusive (no result: KB-V1 cytotox, KB-3-1 tox)
CCOC(=O)c1[nH]c2c(c1Cc1ccccc1C)C(=O)CC(c1cc(OC)ccc1OC)C2 (stereo not given)	none (no result: ELG1 repair inh, MCF10A rereplic, SW480 rerep)
CCOc1ccc(CN(C)CC(=O)Nc2ccccc2C(=O)NC2CC2)cc1	ELG1 repair inh 14.6µM
O=C(N/N=C\c1c(O)ccc2ccccc12)c1ccc(Cn2cccn2)o1	KB-V1 cytotox inconclusive, ELG1 repair inh inconclusive, MCF10A rereplic 10µM, KB-3-1 tox 16µM, SW480 rerep inconclusive
Cc1ccc(C(=O)OC(C(=O)O)C(OC(=O)c2ccc(C)cc2)C(=O)O)cc1 (stereo not given)	KB-V1 cytotox inconclusive
COc1ccc(-c2nnc(SCC(=O)NC3CCCCC3)nc2-c2ccc(OC)cc2)cc1	none (no result: ELG1 repair inh, MCF10A rereplic, SW480 rerep)
Cc1oc(-c2ccccc2F)nc1CN1CCC(C(=O)NC2CCCc3ccccc32)CC1 (stereo not given)	KB-V1 cytotox 8.2µM, ELG1 repair inh inconclusive
CCOc1ccc2nc(Cl)c(CN(C(C)=O)C3CCCCC3)cc2c1	KB-V1 cytotox inconclusive
CN(C)c1ccc(/C=C/c2ccnc3cc(Cl)ccc23)cc1	KB-3-1 tox inconclusive (no result: ELG1 repair inh, MCF10A rereplic, SW480 rerep)
CC1(c2cccc(Br)c2)NC(=O)N(CC(=O)Nc2ccc(S(N)(=O)=O)cc2)C1=O (stereo not given)	none
CCOC(=O)c1c(NC(=O)c2ccco2)n(C2CCCCC2)c2nc3ccccc3nc12	KB-V1 cytotox inconclusive, ELG1 repair inh inconclusive
Cc1ccc(NC(=O)CCNS(=O)(=O)c2ccccc2F)cc1S(=O)(=O)N1CCOCC1	none
CCOC(=O)/C(=C/c1c(C)n(C)c2ccc([N+](=O)[O-])cc12)C(C)=O	KB-V1 cytotox inconclusive, ELG1 repair inh 13µM, MCF10A rereplic 14.6µM, KB-3-1 tox 23.1µM, SW480 rerep inconclusive
Cc1cc(NC(=O)COC(=O)CCS(=O)(=O)c2cc(Cl)ccc2Cl)no1	MCF10A rereplic 21µM
Cc1cc(C)cc(NC(=O)C2CCN(c3nc4ccccc4nc3C(F)(F)F)CC2)c1	none (no result: ELG1 repair inh, MCF10A rereplic, SW480 rerep)
COc1ccc(Nc2nc(N3CCCCC3)nc3ccccc23)c(OC)c1	ELG1 repair inh 23µM, KB-3-1 tox inconclusive
Cc1cccc(C(O)c2ncc(-c3cccc(C(F)(F)F)c3)[nH]2)c1C (stereo not given)	none (no result: ELG1 repair inh, MCF10A rereplic, SW480 rerep)
OC(CBr)C[n+]1cc(Br)cc2ccccc21 (stereo not given)	none (no result: ELG1 repair inh, MCF10A rereplic, SW480 rerep)
COc1ccc(NC(=O)c2oc3ccccc3c2NC(=O)c2cccc(F)c2)c(OC)c1	none (no result: ELG1 repair inh, MCF10A rereplic, SW480 rerep)
CCc1cc(C(=O)N2CCCC(C(=O)c3cccc4ccccc34)C2)n(C)n1 (stereo not given)	KB-V1 cytotox 5.2µM, ELG1 repair inh inconclusive, KB-3-1 tox 21µM
CC(C)Oc1cccc(C(=O)C2CCCN(C(=O)c3cc(C(F)(F)F)[nH]n3)C2)c1 (stereo not given)	KB-V1 cytotox 21µM, KB-3-1 tox inconclusive
